Values joined by “and” are separate entries in the source; they are usually repeats but may differ in a detail not shown here. Equal values may be shown once. About 83,000 compounds went through this panel and 20% of them were active in at least one assay; those are over-represented in the sample as a whole.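 96-well plates, one dose, 48 hours. Percent growth reported; active if below 10.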 Active and inactive are the calls of the source.
How the values were obtained:
Experiment in all cases: NCI-60 one-dose screen, 48 h (100 = growth as untreated, 0 = no growth, -100 = all killed)
Conditions in all cases: 10 µM unless noted
NCI-H23 lung = tested on: NCI-H23 lung
NCI-H226 lung = tested on: NCI-H226 lung
NCI-H322M lung = tested on: NCI-H322M lung
HOP-62 NSCLC = tested on: HOP-62 NSCLC
NCI-H460 lung = tested on: NCI-H460 lung
HOP-92 NSCLC = tested on: HOP-92 NSCLC
NCI-H522 lung = tested on: NCI-H522 lung
A549/ATCC NSCLC = tested on: A549/ATCC NSCLC
786-0 renal = tested on: 786-0 renal
COLO 205 colon = tested on: COLO 205 colon
DU-145 prostate = tested on: DU-145 prostate
K-562 leukemia = tested on: K-562 leukemia
MALME-3M melanoma = tested on: MALME-3M melanoma
MDA-MB-231 breast = tested on: MDA-MB-231 breast
RXF 393 renal = tested on: RXF 393 renal
SF-268 CNS = tested on: SF-268 CNS
SF-295 CNS = tested on: SF-295 CNS
SF-539 CNS = tested on: SF-539 CNS
UACC-257 melanoma = tested on: UACC-257 melanoma
M14 melanoma = tested on: M14 melanoma

SMILES	growth (NCI-H23 lung)	growth (NCI-H226 lung)	growth (NCI-H322M lung)	growth (HOP-62 NSCLC)	growth (NCI-H460 lung)	growth (HOP-92 NSCLC)	growth (NCI-H522 lung)	growth (A549/ATCC NSCLC)	growth (786-0 renal)	growth (COLO 205 colon)	growth (DU-145 prostate)	growth (K-562 leukemia)	growth (MALME-3M melanoma)	growth (MDA-MB-231 breast)	growth (RXF 393 renal)	growth (SF-268 CNS)	growth (SF-295 CNS)	growth (SF-539 CNS)	growth (UACC-257 melanoma)	growth (M14 melanoma)
CCOC(=O)n1cc(-c2nonc2-c2cn(C)c3ccc(OC)cc23)c2cc(F)ccc21	76.1% (inactive)	78.3% (inactive)	67.4% (inactive)	72.6% (inactive)	80.6% (inactive)	71.4% (inactive)	74.4% (inactive)	56.5% (inactive)	93.9% (inactive)	90.9% (inactive)	92.7% (inactive)	67.7% (inactive)	81.9% (inactive)	71.4% (inactive)	89.6% (inactive)	83.1% (inactive)	60.8% (inactive)	86.1% (inactive)	74.5% (inactive)	83.9% (inactive)
O=C(N=Nc1c(O)[nH]c2ccccc12)Nc1ccccc1Cl	80.1% (inactive)	87.1% (inactive)	73.5% (inactive)	104% (inactive)	92.1% (inactive)	90.3% (inactive)	78.6% (inactive)	107% (inactive)	96.9% (inactive)	105% (inactive)	98.8% (inactive)	88.1% (inactive)	96.9% (inactive)	85.1% (inactive)	101% (inactive)	96.8% (inactive)	94.1% (inactive)	95.7% (inactive)	92% (inactive)	94.7% (inactive)
NNCCc1ccccc1	103% (inactive) and 88.8% (inactive)	93.3% (inactive) and 75.7% (inactive)	95.2% (inactive)	104% (inactive) and 103% (inactive)	115% (inactive) and 105% (inactive)	83.1% (inactive) and 102% (inactive)	92.1% (inactive) and 94.1% (inactive)	108% (inactive) and 90.5% (inactive)	95.2% (inactive) and 106% (inactive)	96.5% (inactive) and 103% (inactive)	122% (inactive) and 108% (inactive)	91.5% (inactive) and 105% (inactive)	82.1% (inactive)	93.4% (inactive) and 83.5% (inactive)	122% (inactive) and 80.3% (inactive)	108% (inactive) and 96.1% (inactive)	106% (inactive) and 92% (inactive)	96.9% (inactive)	121% (inactive)	101% (inactive) and 96.1% (inactive)
CCn1cc(C(=O)NN=C2CCCC2)c(=O)c2ccc(C)nc21	98.9% (inactive)	82.9% (inactive)	82.4% (inactive)	93.3% (inactive)	92.9% (inactive)	90.6% (inactive)	88.8% (inactive)	90.3% (inactive)	93.1% (inactive)	104% (inactive)	109% (inactive)	93.1% (inactive)	91.8% (inactive)	93.3% (inactive)	103% (inactive)	93.4% (inactive)	92.8% (inactive)	96.2% (inactive)	90.1% (inactive)	102% (inactive)
CCN1C(=O)/C(=c2\sc3n(c2=O)C2C(NN=3)N(CC)C(=O)N2CC)c2ccccc21 (stereo not given)	34.5% (inactive)	103% (inactive)	46.5% (inactive)	32.1% (inactive)	4.65% (active)	39.2% (inactive)	19.9% (inactive)	32.8% (inactive)	30.9% (inactive)	-11.5% (active)	7% (active)	7.63% (active)	49.5% (inactive)	23.9% (inactive)	-7.21% (active)	61.7% (inactive)	9.43% (active)	-20.9% (active)	96.5% (inactive)	46.2% (inactive)
Cc1ccc(S(=O)(=O)OC[C@@]2(C)CC[C@]3(C)CC[C@]4(C)C(=CC[C@@H]5[C@@]6(C)CCCNC(C)(C)[C@@H]6CC[C@]54C)[C@@H]3C2)cc1	-64.5% (active)	19.7% (inactive)	-87.4% (active)	-82.8% (active)	-74.6% (active)	-71.2% (active)	-81.5% (active)	-75.9% (active)	-79% (active)	-82.6% (active)	-90.7% (active)	-39.5% (active)	-75.8% (active)	-85.7% (active)	-85.9% (active)	-55.2% (active)	85.6% (inactive)	-93.2% (active)	-58.7% (active)	-68.5% (active)
CCCCCCCCCCCCCCCC[N+](C)(C)CCN(Cc1ccc(OC)cc1)c1ncccn1	41.5% (inactive)	48.3% (inactive) and 60.2% (inactive)	-81.8% (active) and 74.2% (inactive)	-100% (active) and 65.2% (inactive)	-84.1% (active) and 67.4% (inactive)	-66.1% (active) and 15.6% (inactive)	-91.2% (active) and 23.4% (inactive)	-86.1% (active) and 54.4% (inactive)	-33.7% (active) and 61.9% (inactive)	-100% (active) and 33.1% (inactive)	-100% (active) and 69.4% (inactive)	35.5% (inactive)	-70.3% (active) and 43.8% (inactive)	-82.5% (active) and 47.1% (inactive)	-58.4% (active) and -49.8% (active)	-92.9% (active) and 38% (inactive)	-90.6% (active)	-91.3% (active) and 71.2% (inactive)	25.2% (inactive) and 28.7% (inactive)	-62.6% (active) and -17.7% (active)
